Rows were chosen to be rich in hits. Some 2.9% of all compounds tested hit in one or more screens of this group.
GRK2 aptamer HTS: compounds blocking aptamer binding on GRK2 – biochemical, human GRK2, bead flow cytometry, HTS, primary screen; Beta-adrenergic receptor kinase 1 (Homo sapiens), P25098; FAM-aptamer displacement from GRK2; inhibition of aptamer binding, % at 10 µM; actives 0.59% (n = 330,000); AID 488847, 2010;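 active = inhibition of aptamer binding above 40%, roughly 3 SD of noise, on plates passing a quality check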;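 note: median bead fluorescence of bound FAM aptamer so fluorescent compounds give negative values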
Target sequence (P25098 whole entry, looked up): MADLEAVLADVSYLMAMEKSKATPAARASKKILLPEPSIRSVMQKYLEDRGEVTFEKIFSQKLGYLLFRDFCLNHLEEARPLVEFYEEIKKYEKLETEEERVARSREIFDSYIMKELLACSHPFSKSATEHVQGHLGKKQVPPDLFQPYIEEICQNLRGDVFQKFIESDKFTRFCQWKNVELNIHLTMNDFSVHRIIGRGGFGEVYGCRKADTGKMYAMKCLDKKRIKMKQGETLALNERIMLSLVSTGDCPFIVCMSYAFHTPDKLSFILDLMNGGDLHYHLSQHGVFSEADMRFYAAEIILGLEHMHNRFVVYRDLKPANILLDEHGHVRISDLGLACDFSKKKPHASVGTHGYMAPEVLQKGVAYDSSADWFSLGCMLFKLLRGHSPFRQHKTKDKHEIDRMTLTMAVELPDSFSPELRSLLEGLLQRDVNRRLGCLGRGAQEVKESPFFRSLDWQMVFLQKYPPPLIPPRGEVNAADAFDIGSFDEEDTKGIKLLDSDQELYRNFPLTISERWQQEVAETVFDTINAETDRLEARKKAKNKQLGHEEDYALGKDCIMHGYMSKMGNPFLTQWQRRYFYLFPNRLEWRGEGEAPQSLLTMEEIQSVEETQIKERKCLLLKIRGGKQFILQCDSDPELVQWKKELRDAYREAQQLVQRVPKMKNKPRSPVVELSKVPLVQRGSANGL
B2AR ag: beta2AR agonists driving receptor internalization, primary screen, cell-based, FAP fluorogen, flow cytometry; Beta-2 adrenergic receptor (Homo sapiens), P07550; Am2.2-beta2AR cells; response, % (no concentration beside the values); actives 0.43% (n = 340,000); AID 504454, 2011;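 active = response above a set limit, near 3 SD of response in nonfluorescent compounds, cut at about 42% in these data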
Granule exo inh: LAMP-1 surface exposure blockers, TALL-104 cells – cell-based, flow cytometry, MLPCN library, primary screen; TALL-104 LAMP-1 surface exposure; cells stimulated with thapsigargin and PMA; inhibition, % at 10 µM; actives 0.66% (n = 360,000); AID 651702, 2012;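 active = inhibition above about 55%, limit read from the data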
NadD inh: inhibitors of S. aureus NadD, primary screen, biochemical, colorimetric, uHTS | Nicotinate-nucleotide adenylyltransferase NadD (Staphylococcus aureus N315) | purified NadD enzyme, colorimetric absorbance read-out | inhibition, % at 20 µM | actives 0.78% (n = 360,000) | AID 602399, 2012; in the data active = inhibition above about 26%
PP1 counter: PP1-alpha phosphatase inhibitors, primary screen, counter-screen for PP5 inhibitor project, biochemical, fluorescence, OMFP substrate, single point. Serine/threonine-protein phosphatase PP1-alpha catalytic subunit (Homo sapiens), P62136. purified PP1alpha. inhibition, % at 6.7 µM. actives 0.9% (n = 320,000);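 active = inhibition above the mean inhibition of all tested compounds plus 3 SD, computed separately for each screening campaign, cut at about 15% in these data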
NadD inh conf: inhibitors of S. aureus NadD, confirmation, biochemical, colorimetric, single concentration | shares compounds with NadD inh | purified S. aureus NadD, colorimetric enzyme assay | inhibition, % at 20 µM | actives 13% (n = 2,000) | AID 624309, 2012; in the data active = inhibition mostly above about 42%, no sharp cut-off; inactive = mostly below about 42%
Large screens that a line does not name were inactive (follow-up assays come after a bar, where shown); ! = not confirmed by another sample.

CCOC(=O)c1sc(NC(=O)c2cccc(S(=O)(=O)N3CCc4ccccc43)c2)c(C#N)c1C	NadD inh 36 | NadD inh conf inactive
O=C(CS(=O)CC(=O)N(c1ccccc1)C(C(=O)NC1CCCC1)c1cccs1)Nc1ccc(F)cc1 (centres undefined)	none
Cc1ccc(Cl)cc1N1CCN(S(=O)(=O)c2ccc3c(c2)CC(=O)N3C)CC1	NadD inh 29 | NadD inh conf inactive
CC(OC(=O)C1CCCCC1)C(=O)Nc1cccc([N+](=O)[O-])c1 (centres undefined)	none
Cc1ccc(NS(=O)(=O)c2cc(NC(=O)c3ccc4c(c3)NC(=O)CS4)ccc2C)c(C)c1	NadD inh 34 | NadD inh conf inactive
Cc1ccccc1C(=O)Nc1nncs1	none
CSc1ncccc1C(=O)Nc1cccc(S(=O)(=O)N(C)c2ccccc2)c1	none
O=Cc1cn(-c2ccccc2)nc1-c1ccccc1	none
COc1ccc(C2=NN(C(=O)CSc3nc(=O)n4cc(C)ccc4n3)C(c3ccc(C)cc3)C2)cc1 (centres undefined)	NadD inh 49 | NadD inh conf inactive
N#C/C(=C/c1ccc(-c2cccc([N+](=O)[O-])c2)o1)C(=O)Nc1nc(-c2cccs2)cs1	NadD inh 46 (no result: GRK2 aptamer HTS, PP1 counter) | NadD inh conf inactive
Nc1c(C(=O)NCc2ccco2)c2nc3ccccc3nc2n1CCc1ccc(F)cc1	NadD inh 38 | NadD inh conf inactive
CC(=O)Nc1ccc(NC(=O)CSc2nc(=O)n(Cc3ccncc3)c3c2CCC3)cc1	none
COc1ccccc1NC(=O)c1sc2ncn(CC(=O)Nc3ccccc3)c(=O)c2c1C	NadD inh 30 | NadD inh conf inactive
CCOc1ccc(N2C(=O)/C(=C\c3ccc(OC)c(O)c3)S(=O)(=O)C2c2cccc([N+](=O)[O-])c2)cc1 (centres undefined)	NadD inh 34 | NadD inh conf inactive
COc1cc(NS(=O)(=O)c2ccc(NC(=S)NC(=O)c3sc4ccccc4c3Cl)cc2)ncn1	NadD inh 50 | NadD inh conf inactive
CC1=CC(C2CC(=O)N(c3ccc(C)cc3)C2=O)CC2C(=O)N(c3ccc(C)cc3)C(=O)C12 (centres undefined)	none
Cc1ccc(C(=O)OCC(=O)Nc2sc3c(c2C#N)CCCC3)cc1NC(=O)c1ccco1	NadD inh 59 | NadD inh conf inactive
O=c1cc(O)c2sc(Nc3ccc(Cl)c(F)c3)nc2[nH]1	NadD inh 38 | NadD inh conf inactive
C[C@@H](c1ccccc1)N1C[C@@H](COCc2ccccc2)Oc2cc(N3CC[C@@H](N(C)C)C3)ccc2S1(=O)=O	none (no result: GRK2 aptamer HTS, B2AR ag, PP1 counter)
O=C(NCC1CCCO1)C(=O)N/N=C/c1c(F)cccc1Cl (centres undefined)	none
Cc1cc(C)c(S(=O)(=O)c2ccccc2C)c(OCCN(C)C)n1	none
O=C(COc1ccccc1)Nc1ccc(S(=O)(=O)N2CCOCC2)cc1	none
O=C(CNS(=O)(=O)c1ccccc1F)NNC(=O)c1ccc(Br)cc1	none (no result: GRK2 aptamer HTS, PP1 counter)
CC1Cc2ccccc2N1C(=O)CSc1nc2cc3c(cc2cc1C#N)OCO3 (centres undefined)	NadD inh 35 | NadD inh conf inactive
Cc1ccc(C2=NN(C(=O)CN3CCN(C4CCS(=O)(=O)C4)CC3)C(c3ccco3)C2)cc1 (centres undefined)	none
Cn1cc(-c2ccc3c(c2)OCO3)c2ccccc21	none (no result: GRK2 aptamer HTS, B2AR ag, PP1 counter)
COc1cc(Br)cc(/C=C/c2ccc3cccc(O)c3n2)c1O	NadD inh 34 | NadD inh conf inactive
CC(C)C[C@@H](CN1CCCC1CN1C(=S)NC[C@@H]1Cc1ccc(O)cc1)N1C[C@H](Cc2ccc(O)cc2)N(CCc2ccccc2)C1=S (some centres undefined)	NadD inh 42 (no result: GRK2 aptamer HTS, PP1 counter) | NadD inh conf inactive
CC1CCN(S(=O)(=O)c2ccc(C(=O)Nc3ccccn3)cc2)CC1	none
S=c1[nH]nc(Nc2cccc3ccccc23)s1	NadD inh 37 | NadD inh conf inactive
COc1ccc(-c2nn(-c3ccccc3)cc2/C=N/NC(=O)c2cccc(S(=O)(=O)Nc3ccccc3Cl)c2)cc1	NadD inh 42 | NadD inh conf inactive
COc1ccc(C(=O)CSc2nc(-c3ccccn3)nc(C)c2Cl)cc1	none
COc1ccccc1Nc1nc(-c2sc(NC(=O)C(C)(C)C)nc2C)cs1	none
O=C(COc1cccc(Cl)c1)Nc1nc(-c2ccc(S(=O)(=O)N3CCOCC3)cc2)cs1	NadD inh 32 (no result: GRK2 aptamer HTS, PP1 counter) | NadD inh conf inactive
O=C1C(Cc2ccccc2)Nc2ncnc(N3CCN(c4ccccc4)CC3)c2N1Cc1ccc(Cl)cc1 (centres undefined)	NadD inh 41 | NadD inh conf inactive
CC(=O)Nc1ccc(Nc2cc(C)nc3c(-c4ccccc4)cnn23)cc1	none
CN1C(=O)Cc2cc(S(=O)(=O)N3CCN(c4ccc(Cl)cc4)CC3)ccc21	none
Cc1ccc(Cl)cc1Nc1nc(-c2sc(NC(=O)C(C)(C)C)nc2C)cs1	NadD inh 34 | NadD inh conf inactive
Cc1ccc(NC(=O)CCNCc2ccco2)cc1S(=O)(=O)N(C)C	none
Oc1ccc(C[C@H]2CNC(=S)N2C[C@H]2CCCN2C[C@H](Cc2ccccc2)N2C[C@H](Cc3ccc(O)cc3)N(CCc3ccccc3)C2=S)cc1	NadD inh 46 (no result: GRK2 aptamer HTS, B2AR ag, PP1 counter) | NadD inh conf inactive
Cc1ccc(C2(SCC(N)C(=O)O)c3ccccc3-c3ccccc32)cc1 (centres undefined)	NadD inh 39 (no result: GRK2 aptamer HTS, PP1 counter) | NadD inh conf 54
O=C1NC[C@H](Cc2ccccc2)N(C[C@@H]2CCCN2C[C@H](Cc2ccccc2)N2C[C@H](Cc3ccc(O)cc3)N(CCc3ccccc3)C(=O)C2=O)C1=O	NadD inh 44 (no result: GRK2 aptamer HTS, B2AR ag, PP1 counter) | NadD inh conf 49
CCOc1ccc(CCN2C(=O)C(=O)N([C@@H](Cc3ccccc3)CN3CCC[C@H]3CN3C(=O)C(=O)NC[C@@H]3Cc3ccccc3)C[C@@H]2Cc2ccc(O)cc2)cc1	NadD inh 71 (no result: GRK2 aptamer HTS, B2AR ag, PP1 counter) | NadD inh conf inactive
O=C(/C=C/c1ccc(Br)cc1)NC(=S)Nc1ccc(S(=O)(=O)Nc2nccs2)cc1	NadD inh 54 | NadD inh conf inactive
O=C(Cn1ncc2c3ccccc3n(Cc3ccc(Cl)cc3)c2c1=O)NCCCN1CCCC1=O	none
COC(=O)[C@]12CCCCC=C1N(Cc1cccc3ccccc13)C(=O)[C@H](CC(=O)N1CCSCC1)C2	none (no result: GRK2 aptamer HTS, B2AR ag, PP1 counter)
Cc1cc(-c2csc(NC(=O)c3ccc(C#N)cc3)n2)c(C)n1Cc1ccco1	NadD inh 34, PP1 counter 17 | NadD inh conf inactive
Clc1ccc2nc(-c3ccco3)c(Cc3ccsc3)n2c1	NadD inh 34 (no result: GRK2 aptamer HTS, B2AR ag, PP1 counter) | NadD inh conf inactive
COc1ccccc1NC(=O)c1ccccc1C(=O)N(C)Cc1ccccc1	none (no result: PP1 counter)
CC(C)C[C@H]1CNC(=S)N1C[C@H]1CCCN1C[C@H](CC(C)C)N1C[C@H](Cc2ccccc2)N(CCc2ccccc2)C1=S	none (no result: GRK2 aptamer HTS, B2AR ag, PP1 counter)

Bioassay records from PubChem BioAssay.
